Reference: the supplement of paper PMC6555819

Tests used:
Experiment in all cases: PBM binding z-score (relative to random genomic background probes); higher = stronger binding; sequences stand for … in GC…GCGATTGACAGCGTAGAATGAAGG
[1] = system: RARb homodimer (NR concentration 270 nM)
Procedure, shortened: (§1)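 Binding z-scores take random background probes as their reference. They come from custom Agilent 4×180K protein-binding microarrays incubated 1 h with ligand-free nuclear receptor dimers, with antibodies against each partner (one per run) detecting binding. Scanned fluorescence was regression-normalized.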

[2] = system: RARg:RXRa (NR concentration 270 nM, RXRa partner concentration 90 nM)
Procedure, shortened: as §1

[3] = system: RARg homodimer (NR concentration 270 nM)
Procedure, shortened: as §1

[4] = system: RXRa DBDmut IVT, anti-RXR (DBD mutation: RXRa K156A/R161A, NR concentration 90 nM)
Procedure, shortened: as §1

[5] = system: RXRa homodimer (NR concentration 180 nM)
Procedure, shortened: as §1

[6] = system: THRa:RXRa (NR concentration 90 nM, RXRa partner concentration 90 nM)
Procedure, shortened: as §1

[7] = system: THRa homodimer (NR concentration 90 nM)
Procedure, shortened: as §1

[8] = system: VDR homodimer (NR concentration 270 nM)
Procedure, shortened: as §1

Sequence	PBM binding z-score [1]	PBM binding z-score [2]	PBM binding z-score [3]	PBM binding z-score [4]	PBM binding z-score [5]	PBM binding z-score [6]	PBM binding z-score [7]	PBM binding z-score [8]
ACAGACAGGTGAGTGAAGGTATCTCAGCTGGACG	-0.269	-0.0868	0.333	-0.121	0.228	-0.00206	-0.781	-0.981
ATCTCTAGGTAAAAGTTCACTGAATCCCGAGGAT	3.15	3.04	2.99	0.997	3.02	2.01	0.473	2.79
TCTCGGAGGACACGAATGGTCAGAGCTCGACATC	0.664	0.332	1.29	0.733	0.156	1.01	0.00528	-0.606
TCTTGTAGATCAAAGGTTAGGAAAGCCGAAGCCT	0.876	0.902	0.458	0.579	2.08	0.654	-0.709	-0.493
GATACAGGGTCAAGGACAGAGTACGCGTATTGAT	3.58	5.67	5.78	2.36	6.51	3.85	2.14	2.72
ATCACTAGGTAAGACTCAGTTCAGTGAAGAACGC	0.405	0.282	0.333	0.204	-0.0584	0.526	0.536	1.28
CTACCAAGATGAACAAGGTCGTTGATTACTATTC	1.24	0.579	0.551	1.52	0.837	1.77	1.54	2.53
CACACAGGGTCAGCTAGGCCAGAGTAGGGACGGC	3.23	4.52	4.78	1.76	4.03	3.04	0.987	2
CAGCCTAGGTCAGGGGCAGTATAGGAGGAACGTT	2.99	3.27	4.18	-0.191	1.91	2.37	0.948	0.103
CCGGCTAGGTCAATGGTCAGCTAAAGCAGCTCGC	3.19	3.59	4.45	1.33	2.4	2.16	0.768	0.413
CCGACTGGGGCATAAGGTTACCGTAAGCCAGCCC	1.83	2.05	1.06	-0.367	1.34	2.26	1.13	-0.402
TTACCAAGTTGAGCTGAGGTCGTTGATCCAACTC	0.944	0.311	0.0622	0.245	0.839	4.34	1.77	2.04
TCGAGTAGGTAAGTCGGGGCATTCAGCCAACATA	-0.0679	-0.527	-0.571	0.129	-0.331	0.543	-0.297	-0.05
GCATATATGTAATACAAGGTGAAAGTCCGATTGT	0.691	0.257	0.615	0.612	0.52	2.79	1.14	-0.0295
